40 compounds from PubChem BioAssay (NCATS) can be followed below.

Inconclusive results are not listed. Entries that show only a call come without a potency. Calls of active or inactive are those of the source. Calls come from the whole dose curve; as a rule, active = well fitted inhibition curve with a large enough effect; inconclusive = small, poorly fitted or top-dose-only effect; inactive = no such curve, though single readings can be large or run the other way.
Potency is the fitted concentration of half-maximal effect.

A short description of the assay: qHTS Screen of the MIPE 4.0 Collection Against Ewings Sarcoma (RDES) (AID 1259252). Note: nearly all actives have a fitted effect of over 35% in size. The settings on record: RD-ES Ewing sarcoma viability, CellTiter-Glo, 48 h; series mostly up to 45.8 µM. The text has this: There is a large unmet medical need for treatments for Ewing sarcoma, a pediatric sarcoma. We sought to identify compounds that inhibited Ewing sarcoma cells in vitro with the goal to then test promising drugs in two drug combinations in vitro to look for synergistic drug combinations. Promising combinations would then proceed to additional validation, including in vivo testing.
Using the NCATS developed oncology compound library called the Mechanism of Interrogation Plate (MIPE), four Ewing sarcoma cell lines were evaluated (TC32, TC71, RDES, EW8). Compounds, in a 12-point titration series, were incubated with cells for 48 hours and the read out was cell viability (CellTiter-Glo from Promega). These initial experiments were used to select appropriate concentrations of each single agent for subsequent two-drug matrix combinations such that the concentrations in the matrices would span both activity and non-activity.
Cells, in the log phase of growth, were seeded in 5 uL of RPMI plus 5% FBS, […] L-glutamine, 100 U/ml penicillin and 100 ug/ml streptomycin into 1536-well solid-bottom white tissue culture treated Greiner Bio One Plates (789173-F) using a MultiDrop Combi (Thermofisher Scientific) dispenser and a small sterile cassette. One column was media alone to be used as a :"no cells" control. The plates were then covered with sterilized stainless steel gasketed lids from Kalypsys. After allowing cells to attach for 4 hours, 23 nL of test compound or control (negative control DMSO and positive control 9.2 uM Bortezomib-final) were added from a 1536-well polypropylene compound source plate to each well using a 1536 head pin tool from Kalypsys. Cells were then incubated for 48 hours at 37C, 95% relative humidity and 5% CO2. After 48 hours, plates were removed from the incubator and 3 uL of CellTiter-Glo (Promega) was added using an Aurora Flying Reagent Dispenser Bioraptor. Plates were incubated at room temperature for 10 minutes prior to reading the luminescence on the Viewlux (PerkinElmer). The relative luciferase units are used to calculate the percent activity using the activity of DMSO in the cells and no cells columns for normalization of no inhibition and full inhibition respectively.
A general note: Quantitative high-throughput screening tests each substance at several concentrations.
`CN(Cc1cnc2nc(N)nc(N)c2n1)c1ccc(C(=O)N[C@@H](CCC(=O)O)C(=O)O)cc1`: the Potency is 0.0332 µM (active). As to `CC(C)Cc1ccc(C(C)C(=O)O)cc1` (stereo not given), the Potency result was “inactive”. For the compound `O=C(c1ccc(OCCN2CCCCC2)cc1)c1c(-c2ccc(O)cc2)sc2cc(O)ccc12`, the Potency was 2.35 µM (active). As for `NCCS(=O)(=O)O`, the Potency result is “inactive”.

As to `Cc1ccc(-c2cc(C(F)(F)F)nn2-c2ccc(S(N)(=O)=O)cc2)cc1`, the Potency is 4.18 µM (active). `CN(C)CCCN1c2ccccc2CCc2ccc(Cl)cc21`: the Potency is 0.662 µM (active). The result for `COc1ccc2c(c1)c(CC(=O)O)c(C)n2C(=O)c1ccc(Cl)cc1` reads 14.8 µM (active); that for `CC#C[C@]1(O)CC[C@H]2[C@@H]3CCC4=CC(=O)CCC4=C3[C@@H](c3ccc(N(C)C)cc3)C[C@@]21C`, 0.187 µM (active); that for `CC(COc1ccccc1)N(CCCl)Cc1ccccc1` (stereo not given), “inactive”. Regarding `CC[N+](CC)(CC)CCOc1cccc(OCC[N+](CC)(CC)CC)c1OCC[N+](CC)(CC)CC`, the Potency result is “inactive”. For `Fc1ccc([C@@H]2CCNC[C@H]2COc2ccc3c(c2)OCO3)cc1`, the Potency entry is “inactive”. In the case of `COc1ccc(CCN(C)CCCC(C#N)(c2ccc(OC)c(OC)c2)C(C)C)cc1OC` (stereo not given), the Potency entry is “inactive”. Turning to `CC(C)C(=O)Nc1ccc([N+](=O)[O-])c(C(F)(F)F)c1`, the Potency was 7.43 µM (active). Take `NCCc1cnc[nH]1`: the Potency is 5.9 µM (active). The result for `COc1ccccc1OCC(O)CN1CCN(CC(=O)Nc2c(C)cccc2C)CC1` (stereo not given) reads “inactive”. Regarding `Cc1cc(C(C)(C)C)cc(C)c1CC1=NCCN1`, the Potency entry was “inactive”. `CC(C)(Oc1ccc(C2CC2(Cl)Cl)cc1)C(=O)O` (stereo not given): the Potency was 8.55 µM (active). The result for `NS(=O)(=O)c1cc2c(cc1Cl)NCNS2(=O)=O` reads “inactive”.

In the case of `CC(C)NCC(O)COc1ccc(CCOCC2CC2)cc1` (stereo not given), the Potency entry is “inactive”. The result for `O=C(Nc1ccc([N+](=O)[O-])cc1Cl)c1cc(Cl)ccc1O` reads 16.6 µM (active); that for `O=C1c2c(O)ccc(O)c2C(=O)c2c(NCCNCCO)ccc(NCCNCCO)c21`, 0.166 µM (active); that for `CN1CCC(=C2c3ccccc3CC(=O)c3sccc32)CC1`, 11.8 µM (active). `Cc1cn([C@H]2C[C@H](N=[N+]=[N-])[C@@H](CO)O2)c(=O)[nH]c1=O`: the Potency entry was “inactive”.

With `CC(=O)OCC(CCn1cnc2cnc(N)nc21)COC(C)=O`, the Potency entry is “inactive”.

As to `Nc1nc2c(ncn2COC(CO)CO)c(=O)[nH]1`, the Potency is 26.4 µM (active).

On to `O=c1[nH]cc(F)c(=O)[nH]1`, for which the Potency was 5.26 µM (active). Then `CC12CC3CC(C)(C1)CC(N)(C3)C2`, with “inactive”.

Consider `Cn1ccc2cc3c(cc21)CCN3C(=O)Nc1cccnc1`, for which the Potency was 16.6 µM (active). The result for `COc1ccc2[nH]cc(CCNC(C)=O)c2c1` reads 1.18 µM (active); that for `COc1cc2nc(N(C)CCCNC(=O)C3CCCO3)nc(N)c2cc1OC` (stereo not given), “inactive”. The result for `CN(C)c1nc(N(C)C)nc(N(C)C)n1` reads “inactive”.

Turning to `N[C@@H](Cc1c[nH]c2ccc(O)cc12)C(=O)O`, the Potency entry was “inactive”. Then `Cc1ccccc1N1C(=O)c2cc(S(N)(=O)=O)c(Cl)cc2NC1C` (stereo not given), with “inactive”; and `CC1(CN2CCC(n3c(=O)[nH]c4ccccc43)CC2)OCc2ccccc2-n2cccc21` (stereo not given), with 16.6 µM (active); and `C[C@](N)(Cc1ccc(O)c(O)c1)C(=O)O`, with “inactive”.

As for `CCC1(C)CC(=O)NC1=O` (stereo not given), the Potency result is “inactive”. The result for `CCc1cccc2c3c([nH]c12)C(CC)(CC(=O)O)OCC3` (stereo not given) reads “inactive”. The result for `O=c1c(O)c(-c2ccc(O)c(O)c2)oc2cc(O)cc(O)c12` reads 10.5 µM (active); that for `CCCCc1oc2ccccc2c1C(=O)c1cc(I)c(OCCN(CC)CC)c(I)c1`, 8.33 µM (active); that for `CC1(C)O[C@H]2CC(=O)OC[C@]23[C@H]2CC[C@@]4(C)[C@H](c5ccoc5)OC(=O)[C@H]5O[C@]54[C@]2(C)C(=O)C[C@@H]13`, “inactive”.
